Assay results as given in PubChem BioAssay AID431 (Sanford-Burnham Center for Chemical Genomics, 2006).
About 1,100 (1.7%) of roughly 63,000 compounds were called active.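 The calls were made as follows: active = compounds whose percent cytotoxicity in the single-dose primary screen, scaled between solvent and toxic-drug controls, exceeds 50; inactive = the rest.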 For the sample, actives were picked, then their nearest neighbours and some compounds at random. Entries with a potency or affinity are not part of this list.

assay: viability loss of HPDE-C7K cells – cell-based, fluorescence, HTS, primary screen (AID 431); conditions: HPDE-C7K KRASV12 cells, Alamar Blue viability, 48 h; at 10 µM; hits give high values;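 also: 0% = DMSO solvent wells and 100% = doxorubicin-treated wells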

SMILES	cytotoxicity
COCCCn1cnc2c(c1=O)c1nc3ccccc3nc1n2-c1ccc(C)cc1	-9.5% (inactive)
Cn1c(SCC(=O)NC(C)(C)C)nnc1-c1ccc(C(C)(C)C)cc1	8.1% (inactive)
N#Cc1c(N)oc(-c2ccccc2)c1-c1ccccc1	-9.5% (inactive)
COc1cccc(Oc2cncnc2-c2ccc(OC)cc2O)c1	21.1% (inactive)
CCOC(=O)c1sc2nc(-c3ccco3)c3c(c2c1N)CC(C)(C)OC3	57.4% (active)
O=C(NCc1ccco1)c1ccc2c(c1)C(=O)c1ccccc1-2	5.3% (inactive)
Cc1ccc(C2C3=C(CC(C)(C)CC3=O)Nc3n[nH]c(C)c32)cc1 (stereo not drawn)	-5.7% (inactive)
CCc1nc(N2CCOCC2)c(C#N)c2c1CCCC2	-2.9% (inactive)
Cc1oc2c(CN3CCOCC3)c(O)ccc2c(=O)c1-c1ccccc1	-12.9% (inactive)
O=S(=O)(Cc1ccccc1)N1CCn2c(nc3ccccc32)C1	9.3% (inactive)
O=C(CN1CCCC1)N1c2ccccc2Sc2ccccc21	-4.5% (inactive)
CCCCn1c(SCC(=O)OCC)nc2c1c(=O)[nH]c(=O)n2C	2.4% (inactive)
COc1ccc(C)cc1NC(=O)c1ccc(S(=O)(=O)N2CCOCC2)cc1	-1.3% (inactive)
O=C(Nc1cccc(-c2nnc(-c3ccccc3)o2)c1)c1ccco1	3.5% (inactive)
COc1ccc(OC)c(NC(=O)CNC(=O)Cn2cnc3ccccc3c2=O)c1	2.3% (inactive)
CC1CCN(S(=O)(=O)c2ccc3[nH]cc(C(=O)NCCN4CCOCC4)c(=O)c3c2)CC1	57.8% (active)
Cc1onc(-c2ccccc2)c1C(=O)Nc1cc(C(F)(F)F)ccc1N1CCOCC1	60.3% (active)
O=c1[nH]cnc2scc(-c3ccc(F)cc3)c12	7.7% (inactive)
CCOC(=O)C1CCN(c2cc(=O)n(Cc3ccc(F)cc3)c(=O)[nH]2)CC1	-12.8% (inactive)
Cc1cc(N2CCN(C(=O)c3ccco3)CC2)n2nc(-c3cccc(Cl)c3)cc2n1	2% (inactive)
COc1ccccc1-c1noc(-c2ccccc2C(=O)N2CCOCC2)n1	-11.4% (inactive)
CN(C)CCCN1c2ccccc2Sc2ccccc21	56.1% (active)
O=C(c1ccccc1)c1ccncc1	56.1% (active)
Cc1cccc(NC(=O)CSc2n[nH]c(-c3ccncc3)n2)c1	-6.1% (inactive)
O=C(CS(=O)(=O)c1ccccc1)N1CCCCCC1	-9.5% (inactive)

SMILES	cytotoxicity
CCCCCC(=O)N(CN1C(=O)CCC1=O)c1ccccc1	-8.7% (inactive)
N=c1n(CCN2CCCCC2)c2ccccc2n1CC(O)c1cccc(Br)c1 (stereo not drawn)	59.4% (active)
C=CCSC1=N/C(=C\c2cc(OC)c3c(c2)OCO3)C(=O)S1	16.5% (inactive)
Cc1cc2c(cc(C(=O)OCC(=O)NCc3cccs3)n2C(C)C)o1	59.5% (active)
CCOc1ccc(-c2n[nH]c(C)c2Oc2ccccc2OC)c(O)c1	2.5% (inactive)
COc1cc2c(cc1NC(=O)CCCN1C(=O)CCC1=O)oc1ccccc12	15.2% (inactive)
O=C(CCS(=O)(=O)c1cccc2nsnc12)NCc1ccccc1	-10.5% (inactive)
CCCCn1c(-c2nonc2NC(=O)c2ccccc2Cl)nc2ccccc21	53.9% (active)
Cc1ccc(NC(=O)CSCc2c(C)noc2C)cc1C	-2.9% (inactive)
CCSc1ncnc2c(C#N)c3n(c12)CCCCC3	-17% (inactive)
Cc1cc(NS(=O)(=O)c2ccc(NC(=O)Nc3ccccc3)cc2)no1	-21% (inactive)
COc1ccc(N2CCN(C(c3ccccc3)c3nnnn3Cc3ccc(F)cc3)CC2)cc1 (stereo not drawn)	-7.5% (inactive)
CCCCNS(=O)(=O)c1ccc2nc(SCC(=O)c3ccc(C#N)cc3)[nH]c2c1	10.9% (inactive)
Cc1ccc(-c2cc(C(=O)N3CCN(c4ncccn4)CC3)c3ccccc3n2)cc1	58.8% (active)
COc1ccc2c(c1OC)C(=O)N1c3ccccc3C(=O)N(c3ccccc3)C21 (stereo not drawn)	38.7% (inactive)
CCN(CC)C(=O)CSc1nc(C)cc(-c2cccs2)c1C#N	2.8% (inactive)
COC(=O)c1ccc(Oc2cc(C)nc(-n3nc(C)cc3C)n2)cc1	32.6% (inactive)
COC(=O)CSc1nc(-c2cccs2)ccc1C#N	12.6% (inactive)
O=C(CCN1CCc2ccccc21)c1ccc2c(c1)OCCO2	4.4% (inactive)
COc1ccc(/C=N/n2cc(-c3ccc(OC)cc3)nc2N)cc1	3.7% (inactive)
CC1(C)OC(=O)C2(Cc3ccccc3N3CCCCC32)C(=O)O1 (stereo not drawn)	-0.5% (inactive)
Oc1ccc2ccccc2c1C=NC12CN3CCN(CN(C3)C1)C2	0.4% (inactive)
CCCCCCOC(=O)C(C#N)c1nc2ccccc2nc1N1CCCCC1 (stereo not drawn)	-16.1% (inactive)
COc1cccc(-c2nnn(CC(=O)NC3CCCC3)n2)c1OC	3.1% (inactive)
Oc1ccccc1C1Nc2cccc3cccc(c23)N1	-2.4% (inactive)

SMILES	cytotoxicity
c1ccc(-c2oc3ncnc(NCCCn4ccnc4)c3c2-c2ccccc2)cc1	17.3% (inactive)
CCN(CC)CCCN1C(=O)C(=O)/C(=C(/O)c2ccc3c(c2)OCCO3)C1c1ccco1 (stereo not drawn)	5.8% (inactive)
Cc1c(C(=O)N2CCOCC2)[nH]c2c1C(=O)CC(c1ccccc1Cl)C2 (stereo not drawn)	55.9% (active)
CCSC1=C(C#N)C(c2cccs2)C(C(=O)OC)=C(C)N1 (stereo not drawn)	15.4% (inactive)
CC(CC(=O)O)CC1=NS(=O)(=O)c2ccccc2N1 (stereo not drawn)	-8.6% (inactive)
CCn1c(=O)c(C(=O)NCCc2ccccc2)c(O)c2ccccc21	-11.5% (inactive)
c1ccc(CNc2nc3ccccc3[nH]2)cc1	-13.8% (inactive)
CCOc1ccc(OCC)c(NC(=O)CSc2nc3ccccc3c(=O)n2C)c1	16.7% (inactive)
Clc1ccc(-n2ncc3c(NCc4ccco4)ncnc32)cc1	8.8% (inactive)
COc1ccc2nc(NC(=O)C3CCN(S(=O)(=O)c4cnc[nH]4)CC3)sc2c1	14.5% (inactive)
Cn1c(SCC(=O)N2CCN(c3ccccc3)CC2)nnc1-c1cc2ccccc2o1	10.4% (inactive)
Cc1ccccc1Nc1cc2ccccc2c(=O)[nH]1	73.3% (active)
O=C1c2ccccc2C(O)N1Cc1ccco1 (stereo not drawn)	-9% (inactive)
COc1cc(C(=O)NCc2ccc(-c3nc4ccccc4o3)cc2)cc(OC)c1OC	2.5% (inactive)
O=C(CSc1n[nH]c(-c2ccncc2)n1)NC1CCS(=O)(=O)C1 (stereo not drawn)	-7.5% (inactive)
Cn1c(=O)c2c(nc(CN3CCN(c4ccc(F)cc4)CC3)n2CCN2CCOCC2)n(C)c1=O	-4.6% (inactive)
Cc1ccc(C(c2nnnn2Cc2cccs2)N2CCN(C(=O)c3ccco3)CC2)cc1 (stereo not drawn)	2% (inactive)
COC(=O)C1=C(C)NC(=O)C1(NC(=O)CN1CCCC1=O)C(F)(F)F (stereo not drawn)	13.1% (inactive)
CCCCOc1ccc(C(=O)NC)cc1	-11.7% (inactive)
CC1=C(C(=O)Nc2cccc(C)n2)C(c2ccc3c(c2)OCO3)C2=C(CC(c3ccco3)CC2=O)N1 (stereo not drawn)	7.4% (inactive)
Cc1ccc(-c2cc(-c3ccc(F)cc3)nc(N)c2C#N)o1	4.4% (inactive)
Cc1ccc(S(=O)(=O)c2cc3c(=O)n4ccccc4nc3n(Cc3ccco3)c2=N)cc1	30.2% (inactive)
O=C(Nc1ncc(Br)s1)C1CCCN1S(=O)(=O)c1cccc2cccnc12 (stereo not drawn)	-12.6% (inactive)
Brc1ccc2ncnc(Nc3ccc(N4CCOCC4)cc3)c2c1	-4.9% (inactive)
CC(C)OCCCNC(=O)CN1C(=O)CC(C)(C)S(=O)(=O)c2ccccc21	3.7% (inactive)

SMILES	cytotoxicity
Cn1c(=O)n(-c2ccccc2)c(=O)c2c3c(sc21)COC(C)(C)C3	-13.9% (inactive)
C=CCn1c(O)c(C2=c3ccccc3=NC2=O)s/c1=N/c1nccs1	-2.3% (inactive)
CCCc1c(C(=O)OCC)[nH]c2c1C(=O)CCC2	10% (inactive)
COc1cccc2cc(C(=O)Nc3cccnc3N3CCOCC3)c(=O)oc12	7.3% (inactive)
Cc1ccc(S(=O)(=O)C(C#N)c2nc3ccccc3nc2N2CCCC2)cc1C (stereo not drawn)	56.7% (active)
Cc1cccc(N2CCN(C(=O)Cc3c(C(=O)O)[nH]c4ccc(Cl)cc34)CC2)c1C	57.9% (active)
CCOc1ccccc1Oc1cn[nH]c1-c1ccc(OC)cc1O	61.8% (active)
CCOC(=O)c1nnn(-c2nonc2N)c1COc1ccccc1	-16.7% (inactive)
CC(C)N(C(=O)COc1ccc(Br)cc1Cl)C(C)C	-4.2% (inactive)
CC(=O)Nc1ccc(S(=O)(=O)N(C)c2ccc(O)cc2)cc1	-12.1% (inactive)
COc1ccc(C(C(O)C(=O)c2c[nH]c3ccccc23)N2CCN(c3ccc(OC)cc3)CC2)cc1 (stereo not drawn)	50.4% (active)
Cc1n[nH]c(C)c1S(=O)(=O)Nc1ccc2c(c1)OCCO2	4.3% (inactive)
Cn1c(NCCCN2CCOCC2)nc2c1c(=O)n(Cc1ccc(Cl)cc1Cl)c(=O)n2C	50.6% (active)
O=C(NCC12CC3CC(CC(C3)C1)C2)c1nc2ncccn2n1	7.1% (inactive)
COC(=O)c1ccc(C)c(NS(=O)(=O)c2ccc(NC(C)=O)cc2)c1	4.5% (inactive)
O=C(Nc1nc(-c2cccs2)c(-c2ccccc2)s1)c1ccco1	58.9% (active)
CC(C)c1c(O)nc(SCc2ccccc2)[nH]c1=O	-18% (inactive)
Cc1cc(Nc2cccc(C)c2C)n2nc(C)nc2n1	9% (inactive)
CCOc1ccc(NS(=O)(=O)c2cc(Cl)ccc2OC)cc1	-5.4% (inactive)
CN1CCN(CCCN2c3ccccc3Sc3ccc(Cl)cc32)CC1	82.7% (active)
CCOc1ccc(-c2nnn(CC(=O)Nc3ccccc3OC)n2)cc1OCC	-3.2% (inactive)
CCN1CCN(c2ncc(C(=O)Nc3ccccc3C(=O)OC)c3ccccc23)CC1	40.3% (inactive)
O=C(COc1ccc(Cl)cc1Cl)NCCCn1ccnc1	1.3% (inactive)
